S-ASM inh: inhibitors of human secretory acid sphingomyelinase | P17405 | placental ASM, HMU-PC fluorogenic substrate, 60 min | Potency, µM (titrated, usually from 57.5 µM), most hits filed as inhibitors | 340,000 compounds, 0.006% hits | AID 504937
Target sequence (P17405 47-631 limits assumed): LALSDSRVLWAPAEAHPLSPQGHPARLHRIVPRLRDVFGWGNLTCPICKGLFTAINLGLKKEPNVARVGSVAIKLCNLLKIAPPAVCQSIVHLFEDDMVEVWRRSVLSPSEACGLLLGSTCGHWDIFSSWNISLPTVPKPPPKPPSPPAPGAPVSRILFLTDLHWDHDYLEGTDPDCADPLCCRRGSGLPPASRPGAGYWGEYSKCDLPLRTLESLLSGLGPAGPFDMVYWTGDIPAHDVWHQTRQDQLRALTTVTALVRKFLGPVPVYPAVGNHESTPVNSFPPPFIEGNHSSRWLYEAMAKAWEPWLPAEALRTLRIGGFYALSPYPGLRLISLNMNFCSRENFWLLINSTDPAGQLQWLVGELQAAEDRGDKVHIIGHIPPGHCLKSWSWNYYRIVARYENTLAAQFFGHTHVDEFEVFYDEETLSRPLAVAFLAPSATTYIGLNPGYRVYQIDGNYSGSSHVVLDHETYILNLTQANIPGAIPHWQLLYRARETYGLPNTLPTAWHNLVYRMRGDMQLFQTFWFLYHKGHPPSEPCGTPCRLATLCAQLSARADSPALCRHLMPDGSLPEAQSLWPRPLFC
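Fluorescence read-out (Ex 386 nm, Em 447 nm) after stopping the reaction at pH 10. Enzyme: ASM from human placenta; substrate HMU-PC0, 9 uM final; 60 min, 37 °C. Compound preincubation 10 min, ambient temperature.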
DT40 TDP1 no CPT: qHTS for Inhibitors of human tyrosyl-DNA phosphodiesterase 1 (TDP1): qHTS in cells in absence of CPT; DT40 Tdp1-/- hTDP1 cells, no CPT, ATP luminescence, 48 h; 420,000 compounds, 15% hits; Potency, µM (top dose mostly 46.2 µM), most hits filed as inhibitors; further: nearly all actives have a fitted effect of over 55% in size
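Chicken DT40 Tdp1-/- cells stably complemented with human TDP1 were seeded at 400 cells/well with DMSO in place of 20 nM camptothecin. After compound pinning, cells grew at least 48 hr at 37 °C; viability read by CellTiter-Glo luminescence.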
HepG2 tox: HepG2 cytotoxicity, counter-screen for TGF-b inhibitors; HepG2 CAGA-GFP viability, ATP luminescence, 18 h; Potency, µM (doses to about 46.1 µM), hits mostly cytotoxic; 410,000 compounds, 0.76% hits; AID 588856
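HepG2 CAGA-GFP cells (1000/well, DMEM with 1% FBS) received compound, then TGF-beta at 500 pg/mL final, and were incubated 18 hours at 37 degrees C. Viability was read by CellTiter-Glo luminescence. Media-only wells were set as complete cell-killing and DMSO as no toxicity.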
DT40 TDP1 CPT: DT40-hTDP1 cell growth loss with CPT; 420,000 compounds, 12% hits; Potency, µM (top dose mostly 46.2 µM), usual class: inhibitors; chicken DT40 Tdp1-/-;hTDP1 cells + 20 nM CPT, ATP luminescence, 48 h; AID 686979; further: nearly all actives have a fitted effect of over 55% in size
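Cell growth measured by CellTiter-Glo luminescence after a minimum 48 h, 37 C compound exposure with 20 nM CPT in Tdp1-knockout DT40 cells stably expressing hTDP1, seeded 400/well; qHTS titration format.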
IL1B secr inh: inflammasome signaling inhibition, IL-1 beta readout; 360,000 compounds, 4.7% hits; activity change, % at 57.5 µM; AID 743279; THP-1 LPS/ATP IL-1B secretion, AlphaLISA, 16 h; stronger effect = lower value; in the data active means activity change below about -50%; inconclusive means mostly about -30% to -49%
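Secreted IL-1B measured by AlphaLISA bead assay after 16 h compound exposure of THP-1 cells; compounds (final up to 57.5 uM) added 1 h before LPS (250 ng/mL) and ATP (1.25 mM) stimulation; lower signal means less secretion.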
TGFb SMAD3 inh: TGF-b pathway inhibition; HepG2 CAGA-GFP TGF-b/SMAD3 reporter, GFP fluorescence, 18 h; TGF-beta stimulated, 500 pg/mL final; Potency, µM (top dose mostly 46.1 µM), usual class: inhibitors; 410,000 compounds, 1.2% hits; AID 588855; further: nearly all actives have a fitted effect of over 65% in size
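TGF-beta reporter screen: HEPG2 CAGA-GFP, 1% FBS, 500 pg/mL TGF-beta final, 18 h; per-cell GFP summed per well; curves fitted and categorized by class.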
Hits are given with their value; 0 = inactive; ? = inconclusive; - = not tested or not shown. Sampled rows, rich in hits. Any-hit rate of the full collection: about 19%. Unless noted, the call rests on the fitted dose curve; in most records, active means well fitted curve in the direction sought with a large enough effect; inconclusive means small, poorly fitted or top-dose-only effect, or another doubt; inactive means no such curve, though single readings can be large; an effect the other way counts as inactive or inconclusive.

SMILES	S-ASM inh	DT40 TDP1 no CPT	HepG2 tox	DT40 TDP1 CPT	IL1B secr inh	TGFb SMAD3 inh
C=CCN(CC=C)C(=O)Nc1ccc2nc(C)sc2c1	0	21µM	0	0	0	0
COc1ccccc1CNC(=O)CSCc1nc(-c2ccc(OC)c(OC)c2)oc1C	-	18µM	0	?	-	?
Cn1cnc(S(=O)(=O)N2CCC(C(=O)NCc3ccc(Cl)cc3)CC2)c1	-	?	0	0	-	0
C=CCn1c(=O)[nH]c(=O)c2c(N)c(C(=O)c3ccc(OC)cc3)sc21	0	?	0	0	0	?
O=C(Nc1ccc(F)cc1)c1sc2cc(C(F)(F)F)cnc2c1-c1cccs1	0	18.4µM	0	?	0	0
CC(C)(C)C(=O)Nc1ccc(N2CCN(c3ccc(C(F)(F)F)cn3)CC2)nc1	0	1.46µM	0	?	0	0
O=C(COc1ccccc1)NCc1ccc2c(c1)CCN2C(=O)c1ccccc1	-	6.51µM	0	11.6µM	-	0
CN(c1ccccc1)S(=O)(=O)c1ccc(Cl)c(C(=O)NC2=NCCS2)c1	0	?	0	?	0	0
CCC/C(=C1/c2ccccc2C(=O)N1c1ccccc1)c1ccc(O[C@@H]2CCCCO2)cc1	0	16µM	0	?	0	?
Cc1ccc(/C=C2/Sc3ccccc3N(CC(=O)NCCCOC(C)C)C2=O)cc1	0	?	0	?	?	0
COc1ccc(NC(=O)NC23CC4CC(CC(C4)C2)C3)cc1OC	0	?	0	0	0	0
COc1ccc(C2C(Oc3ccccc3)C(=O)N2c2cc(C)ccc2C)cc1OC (stereo not given)	0	0	0	0	?	0
CC1CCCN(S(=O)(=O)c2cnc[nH]2)C1 (stereo not given)	0	0	0	0	0	0
Cc1ccc(S(=O)(=O)N2CCOCC2)cc1C(=O)N1CCN(c2ncccn2)CC1	0	0	0	0	0	0
CS(=O)(=O)NCCc1csc2nc(-c3ccccc3)nn12	-	0	0	0	-	0
O=C1NC[C@@H](CCCCN2CCN(Cc3ccccc3)C(=O)C2=O)N(CCC2CCCCC2)C1=O	-	0	-	0	0	-
CCOC(=O)c1c(C)[nH]c(C(=O)NCCc2ccc(OC)c(OC)c2)c1C	0	15µM	0	?	0	0
CCc1cccc(C)c1NC(=O)COCc1cc(-c2ccc3c(c2)OCO3)on1	-	?	0	23µM	-	0
COc1ccc(C(CNC(=O)c2cc(C)oc2C)N2CCOCC2)cc1 (stereo not given)	0	?	0	?	0	0
Clc1ccc(NC2(c3nnnn3C3CCCCC3)CCCCC2)cc1	0	21µM	0	18µM	0	0
CCn1cc(C(=O)NCc2ccccn2)c(=O)c2cc(F)c(N3CCN(C)CC3)cc21	0	0	0	0	0	0
COc1ccccc1CCC(=O)Nc1ccc2c(c1)c(=O)n(C)n2Cc1ccc(F)cc1	-	5.2µM	0	4.6µM	0	0
CN(C(=O)COC(=O)Cn1c(C(F)(F)F)nc2ccccc21)c1c(N)n(Cc2ccccc2)c(=O)[nH]c1=O	0	0	0	0	0	0
Cc1cc(=O)n(CC(=O)Nc2ccc([N+](=O)[O-])cc2)c(-n2nc(C)cc2C)n1	-	21µM	0	18µM	-	0
Cc1cc2nc(-c3ccc4c(c3)CCC4)ccn2n1	0	0	0	?	?	0
SMILES	S-ASM inh	DT40 TDP1 no CPT	HepG2 tox	DT40 TDP1 CPT	IL1B secr inh	TGFb SMAD3 inh
CCCCCCCNC(=O)C1(CC2CC(c3ccc(Cl)cc3)=NO2)CCNCC1 (stereo not given)	0	10µM	18µM	8.2µM	-84	?
CC(C)N(c1ccccc1)c1ccc(NC(=O)CCl)cc1	0	2.6µM	0	16µM	-100	?
Cc1oc2ncn(C)c(=O)c2c1C(=O)NCc1ccc(Cl)cc1	-	?	0	0	-	0
CCSc1nc2sc3c(c2c(=O)n1-c1ccc(OC)cc1)CCN(C)C3	0	16µM	0	?	0	0
CCOC(=O)c1cnc2ccc(OCC)cc2c1NCc1ccccc1	0	6.5µM	0	5.8µM	?	?
CCN1C(=O)C2(c3ccccc31)c1c(oc3ccc(C)cc3c1=O)C(=O)N2CCCOC(C)C (stereo not given)	-	?	0	?	-	0
CCCS(=O)(=O)Nc1cccc(-c2cn3ccc(C)cc3n2)c1	-	16µM	0	23µM	-	?
COc1cc(/C=C/c2nc(C#N)c(N3CCCCCC3)o2)cc(OC)c1OC	-	16µM	0	15µM	-	0
CCc1nnc(NS(=O)(=O)c2ccc(N=Cc3c(C)[nH]n(-c4ccc(C)c(C)c4)c3=O)cc2)s1	0	8.2µM	7.1µM	2.1µM	0	0
CCc1ccc(NC(=O)c2ccc(F)c(S(=O)(=O)N(C)C3CCCCC3)c2)cc1	-	21µM	0	?	-	0
CC(C)Cn1c(-c2ccccc2Cl)nc2ccccc21	-	16µM	0	?	-	0
COc1cc(NC(=O)Nc2nnc([C@@H]3C[C@H](O)[C@@H](CO)O3)s2)cc(OC)c1OC	-	0	0	0	0	0
O=S(=O)(Nc1nc2ccccc2nc1N1CCc2ccccc2C1)c1ccc(Cl)cc1	0	?	0	?	0	0
CCCCCCCNC(=O)C1(CC2CC(c3cccc(Br)c3)=NO2)CCNCC1 (stereo not given)	0	16µM	0	13µM	-102	?
Cc1ccc(NC(=O)c2ccccc2NS(=O)(=O)c2ccc(F)cc2)cc1S(=O)(=O)N1CCCCC1	0	12µM	0	16µM	0	?
CCOC(=O)c1c(C)oc2nc(C)nc(N3CCN(c4cccc(C)c4C)CC3)c12	-	18µM	0	21µM	-	0
CC1CCCC(NC(=O)C2CCN(S(=O)(=O)N3CCCCCC3)CC2)C1C (stereo not given)	0	23µM	0	?	0	0
COc1cccc(CN(C)CC(=O)Nc2cc3oc4ccccc4c3cc2OC)c1	0	21µM	0	23µM	0	0
O=S(=O)(c1ccc(F)c(F)c1)N1CCC2(CC1)OCCO2	0	0	0	0	0	0
